Bioassay records: PubChem, Buhrlage Lab, Dana-Farber Cancer Institute and Novartis Institutes for BioMedical Research (Cambridge, Mass)
In the library only some 13% were active in any assay of this set; here they are far more common.
USP28 block: blocks human USP28 ubiquitin-rhodamine cleavage; Q96RU2; 47,000 tested, 3% active; inhibition, % at 25 µM; purified USP28, Ub-rhodamine cleavage fluorescence, 30 min
USP8 block: inhibitors of human USP8 deubiquitinase; AID 1645853; P40818; inhibition, % at 20 µM; 47,000 tested, 4.2% active; purified USP8, Ub-rhodamine cleavage fluorescence, 30 min
USP17 block: human USP17-like deubiquitinase inhibition | inhibition, % at 50 µM | A8MUK1 | 47,000 tested, 6.5% active | purified USP17, Ub-rhodamine cleavage fluorescence, 3 h
USP30 inh: blocks human USP30 ubiquitin-rhodamine cleavage; Q70CQ3; purified USP30, Ub-rhodamine cleavage fluorescence; inhibition, % at 25 µM; 47,000 tested, 5.3% active; AID 1645860
An asterisk follows results filed as active; . = not tested or not shown. Cut-off read from the data, not from the text of the source: active = inhibition above about 30%; inactive = the rest.

SMILES | USP28 block | USP8 block | USP17 block | USP30 inh
Cc1ccc(NC(=O)COC(=O)Cn2cnc3c2c(=O)n(C)c(=O)n3C)cc1 | 8.2 | 1.6 | 3.8 | 3.4
O=C(CCn1c(=O)c2ccccc2n(Cc2cccc([N+](=O)[O-])c2)c1=O)NCc1ccc2c(c1)OCO2 | 16.1 | 21.9 | 12.1 | 29.9
Cc1cc(NC(=O)CSc2nnc(COc3ccc(Cl)cc3)o2)no1 | -3.1 | -5.0 | 2.9 | -14.8
Cc1cccc(-n2cnc(C(=O)NCc3ccc(F)cc3)c2)n1 | 29.0 | 34.0* | 83.3* | 35.5*
COc1ccccc1-c1nc(-c2nnn(Cc3cccc(F)c3)c2C)no1 | 56.3* | 22.2 | 13.5 | 21.9
Cc1cc(C(=O)NC2CCN(Cc3ccccc3)CC2)c(C)o1 | -13.7 | -7.4 | -15.4 | -45.6
O=C(Nc1ccc2nc3n(c(=O)c2c1)CCCC3)c1ccc(F)cc1Cl | -2.3 | -0.8 | -6.5 | -63.1
COC(=O)c1ccc(CSc2nnc(/C=C/c3ccccc3)o2)cc1 | -14.7 | -5.5 | -1.4 | -4.0
COc1cc(NC(=O)CSc2nnc(-c3cc4ccccc4n3C)o2)cc(OC)c1 | 15.2 | 15.7 | 19.6 | 48.7*
CC(C)=CCc1c2c(c3occ(-c4ccc(O)cc4)c(=O)c3c1O)C=CC(C)(C)O2 | 41.5* | 16.5 | 90.6* | 56.5*
COc1cccc(NC(=O)CSc2nnc(-c3cc4cccc(OC)c4o3)n2C)c1 | 6.9 | 0.9 | 59.9* | 49.8*
Cc1cc(N2CCN(c3ncccn3)CC2)nc2ccc(NC(=O)c3ccncc3)cc12 | -2.5 | 18.7 | 71.5* | -2.6
CC(C)NC(=O)CN1CCC2(CC1)Nc1ccccc1C1=NCCN12 | -26.8 | -10.5 | -20.2 | -97.4
CC(=O)Nc1cc(C(=O)NCCN2CCCCC2)c2ccc(C)nc2c1 | -34.3 | 4.0 | -38.4 | -240.5
COc1ccccc1CNC(=O)Cc1cc(-c2ccc(Cl)cc2)on1 | -18.0 | 0.1 | 14.1 | -54.4
CCN1C(=O)Cc2cc(NS(=O)(=O)c3cc(C)ccc3C)ccc21 | 8.0 | 40.2* | 23.5 | 19.1
COc1cccc(CNS(=O)(=O)c2ccc3c(c2)CCCN3C(=O)C2CCC2)c1 | 30.2* | -3.4 | 2.0 | 0.3
COCCN1C(=O)c2[nH]nc(-c3ccccc3O)c2C1c1cccc(OCc2ccccc2)c1 (configuration not stated) | 12.0 | 64.7* | 25.0 | 27.2
COC(=O)c1ccc(NC(=O)C[n+]2cc(-c3ccc(Cl)cc3)n3c2CCC3)cc1 | 5.6 | -0.1 | -14.6 | 21.3
CCOC(=O)c1noc2nc(C)nc(NCC3CCN(Cc4ccc(C)cc4)CC3)c12 | -50.8 | -9.3 | -42.4 | -89.5
O=C(NCC1CC1)C1CN(Cc2cccnc2)Cc2ccnn2C1 (configuration not stated) | -1.0 | -51.0 | -7.1 | -21.7
CCn1c2ccccc2c2cc(C(C(=O)NC3CCCC3)N(Cc3ccc(OC)cc3)C(=O)c3ccco3)ccc21 (configuration not stated) | 9.4 | 9.1 | 0.2 | 22.2
CS(=O)(=O)N(CC(=O)Oc1ccc2ccccc2c1)c1ccc(Cl)cc1 | 12.0 | 3.2 | -0.3 | 21.9
COc1ccc(CN2CCCC(c3cccc(-c4ccc(CO)cc4)n3)C2)cc1 (configuration not stated) | 5.8 | 12.4 | -95.8 | 0.0
Cc1c(Cl)cccc1NC(=O)C1CCCN(c2nnc(-n3cccc3)s2)C1 (configuration not stated) | -13.2 | 59.9* | 29.8 | -45.2
SMILES | USP28 block | USP8 block | USP17 block | USP30 inh
C[C@]12C(=O)N(c3cccc(C(=O)O)c3)C(=O)N1CCc1c2[nH]c2ccccc12 | 11.0 | 7.9 | 20.1 | 36.3*
CC(C)=CCC[C@@](C)(O)[C@@H]1CC[C@@](C)(O)[C@H]1C | 3.4 | 3.6 | 6.8 | 32.8*
Cc1ccc(N2CC(c3nc4ccccc4n3CCCOc3ccccc3)CC2=O)cc1 (configuration not stated) | 11.1 | 23.7 | 60.5* | 55.9*
Cc1cccc(NC(=O)c2cc(=O)n(C)c3c2c(=O)n(C)c(=O)n3C)c1 | 22.8 | -8.3 | 5.8 | 2.6
Cn1c(=O)c2c(nc3n(CCc4ccccc4)c(-c4ccccc4)cn23)n(C)c1=O | 18.7 | -29.3 | -0.1 | 41.3*
Cc1cccc(NC(=O)Cn2cnc(-c3noc(-c4ccccc4)n3)c2)c1C | 38.9* | 72.6* | 18.2 | 43.5*
CCn1cnc2cc(NCc3ccc(OC)cc3OC)ccc21 | -9.9 | 4.6 | 11.1 | -20.8
Cc1c(CNCc2ccc(F)cc2)c(C(=O)O)c(C)n1-c1ccccc1 | -39.5 | 43.4* | -8.3 | -136.6
CN1CC(=O)N(C2CCCNC2)Cc2c(NC3CCCCC3)ncnc21 (configuration not stated) | -19.4 | -108.2 | -31.8 | -81.4
Cc1nnc(NC(=O)C2CCN(c3ccc(S(N)(=O)=O)cc3[N+](=O)[O-])CC2)o1 | 66.1* | 19.1 | 72.8* | 28.8
COc1cc(C2CCN(C(=O)c3ccccc3)CC2)on1 | 2.2 | 31.8* | 10.9 | 17.7
CC1=C(c2ccccc2)S(=O)(=O)N(CC(=O)Nc2cccc(F)c2)C1=O | -1.3 | 1.5 | 0.7 | -15.1
CC(C)(CNS(C)(=O)=O)SCc1ccc(Cl)cc1 | 3.2 | 7.7 | . | 21.1
CC(=O)Nc1ccc(-n2cnc(C(=O)N3CCC(C)CC3)c2)nc1 | -7.8 | 4.2 | 1.7 | 2.6
NC(=O)c1cnn2c(C3CCCCN3Cc3cncs3)ccnc12 (configuration not stated) | 5.6 | 27.5 | 11.4 | 6.9
O=C(CNC(=O)c1cc2ccccc2o1)Nc1cccc(F)c1 | 10.7 | -4.7 | -2.9 | 46.0*
COc1ccc(NC(=O)c2nnn(-c3ccccc3C)c2C)cc1OC | 72.2* | -5.7 | 3.3 | -16.2
Clc1ccc(Cc2nnc(-c3cccnc3)o2)cc1 | 31.1* | -1.8 | 1.0 | 0.5
O=C(CC1C(=O)N(Cc2ccccc2)c2nc3ccccc3n21)NCCc1ccccc1 (configuration not stated) | 9.5 | 16.9 | 22.4 | 59.6*
Cc1cc(F)ccc1NC(=O)Cc1nnc(-c2ccc3ncccc3c2)o1 | 10.6 | 46.9* | 15.1 | -19.7
COc1ccc(CN2C(=O)c3cc(C)nn3CC2(C)C(=O)NCc2ccc(Cl)cc2)cc1 (configuration not stated) | 8.7 | 15.3 | 9.6 | 21.7
Cc1ccccc1NC(=O)Nc1ccccc1OCc1cc(=O)n2cccc(C)c2n1 | 27.7 | 46.2* | 46.7* | 42.8*
COc1cccc(Nc2nc(NCc3ccccc3)nc3c2cnn3C)c1 | 39.5* | -0.5 | 27.4 | -29.6
CC(=O)NC(Cc1cccc(C)c1)C(=O)NC1CCN(S(=O)(=O)c2ccccc2)CC1 (configuration not stated) | 0.3 | -3.0 | 3.4 | 4.6
c1ccc(-c2csc3ncnc(Oc4cccnc4)c23)cc1 | 10.6 | 7.4 | 4.4 | 21.0
CSc1ccc(Cn2cccc2C2=NC(C(C)C)CO2)cc1 (configuration not stated) | 13.9 | 25.0 | 14.0 | 11.7
